Active and inactive are the calls of the source. How the source made its calls: active means hit-call score of the fitted dose curve at least 0.9, where 1 is the maximum; inactive means score below 0.9.
Read-out: Urokinase-type plasminogen activator receptor (uPAR), PLAUR (gene 5329)
Assay: BSK_4H_uPAR: BioMAP Diversity Plus: 4H Assay for Urokinase-type plasminogen activator receptor (uPAR) Biomarker Activity (AID 2283030)
Conditions: primary human endothelial cells (HUVEC); actives raise or lower the signal
Procedure, shortened: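 Human umbilical vein endothelial cells in the 4H system, 24 h after chemical dosing. Cell-surface uPAR measured by ELISA, fitted in both directions versus DMSO; cytotoxicity checked by SRB total protein in parallel cultures.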

outcome, inactive:
COCCOc1cc2cc(C(=O)NC3CCN(C(C)C)CC3)n(CC(=O)Nc3ccc(Cl)cn3)c2cn1
CCCCCCCCO
CC(C)CCCCCCOC(=O)c1ccc(C(=O)OCCCCCCC(C)C)c(C(=O)OCCCCCCC(C)C)c1
Nc1nc2ncc(CNc3ccc(C(=O)N[C@@H](CCC(=O)O)C(=O)O)cc3)nc2c(=O)[nH]1
Cn1c(=O)cc(Oc2ccc(F)cc2F)c2cnc(NCC(C)(C)O)nc21
CC(=O)OCCC(C)C
COC(=O)CC(=O)OC
Cc1c(-c2cccnc2)c2ccccc2n1CCCCC(=O)O
Nc1cccc(N)c1
COC(=O)c1ccccc1O
CC[C@H]1OC(=O)[C@H](C)[C@@H](O[C@H]2C[C@@](C)(OC)[C@@H](O)[C@H](C)O2)[C@H](C)[C@@H](O[C@@H]2O[C@H](C)C[C@H](N(C)C)[C@H]2O)[C@](C)(O)C[C@@H](C)C(=O)[C@H](C)[C@@H](O)[C@]1(C)O

AC50, active:
CCc1cc(SCc2sc(-c3ccc(C(F)(F)F)cc3)nc2CN2CCN(c3ccc(OC)cc3)CC2)ccc1OCC(=O)O 16 µM
CC[C@H](C)C(=O)O[C@H]1C[C@@H](C)C=C2C=C[C@H](C)[C@H](CC[C@@H]3C[C@@H](O)CC(=O)O3)[C@H]21 19.9 µM

— PubChem BioAssay (EPA / NIEHS)
